Test results from PubChem BioAssay (NCI).
Where “and” joins values, the source holds several entries; their conditions need not be identical. Equal entries are not always repeated. Compounds without any hit were thinned out: in the full panel of roughly 83,000, 20% have a hit.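 Values shown are percent growth following 48 h exposure of cells in 96-well plates to a single concentration of compound; below 10 was considered active.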 Values without a mark were called inactive. Calls of active or inactive are those of the source.

Test system: HL-60(TB) leukemia
Assay: NCI-60 one-dose screen, 48 h (100 = growth as untreated, 0 = no growth, -100 = all killed)
Conditions: 10 µM unless noted

| SMILES | growth |
| --- | --- |
| COc1ccc2c(c1)sc1nc(-c3ccc(Br)cc3)cn12 | 80.7% |
| N=C(N)N1CCc2ccccc2C1 | 93.6% and 109% |
| Fc1ccc(Nc2nc3nonc3nc2Nc2ccc(I)cc2)cc1 | -46.3% (active) |
| CC(=O)N1CC(=O)NC1=S | 103% |
| O=C(/C=C/c1cccc(O)c1)c1cccc(-n2cc(-c3ccccc3)[nH]c2=O)c1 | 42.1% |
| COc1cc(/C=C\c2cc(/C=C\c3ccc(O)c(OC)c3)n(C(=O)Nc3ccc(C(F)(F)F)cc3)n2)ccc1O | 15.2% |
| COc1cc(C2NC(c3ccc(Cl)cc3)C(C)C(=NC(=O)c3cnccn3)C2C)cc(OC)c1OC (stereo not given) | 98.4% |
| O=C1c2ccccc2CN1c1ccccc1 | 75.1% |
| CCCCCCCC[C@@H]1N[C@@H](C(=O)OC)Cc2c1[nH]c1ccccc21 | 99% |
| C=COC(=O)CCOCC(CC)CCCC (stereo not given) | 91.8% |
| Nc1nc(Cl)nc2c1ncn2C1OC(CO)C(O)C1O (stereo not given) | -20.7% (active) and -3.23% (active) |
| COc1ccc(C2NCCc3c2[nH]c2ccccc32)cc1CN1CCN(c2ccc(F)cc2)CC1 (stereo not given) | 24.7% |
| CN(CCc1ccccn1)c1ccccc1 | 34.4% |
| O=C(Nc1cccc(-n2ccc3c(NC(=O)c4ccccc4)nccc32)c1)c1ccc(N2CCOCC2)c(C(F)(F)F)c1 | -7.22% (active) |
| OCC1C2C=CC(C2)C1CO (stereo not given) | 87.5% |
| CCCCn1c(=O)[nH]c(N)c(C(c2ccc(Cl)cc2)c2c(N)[nH]c(=O)n(CCCC)c2=O)c1=O | 13.2% |
| Cc1nc2sc(C(=O)Nc3cccc(Cl)c3C)c(N)c2cc1C(=O)c1ccccc1 | 5.28% (active) |
| O=C(NCc1cn(Cc2cccc(Oc3ccccc3)c2)nn1)c1cccnc1Nc1ccccc1 | 32% |
| COc1ccc(C(=O)c2cc(C)c(OC)c(C)c2)c(OC)c1O | -25.8% (active) |
| COC(=O)c1c2c(c(C)[n+]([O-])c1C)C(=O)C(NCc1ccc(Cl)cc1)=CC2=O | 80.3% |

| SMILES | growth |
| --- | --- |
| C#CCN(C)Cc1ccccc1 | 101% and 96.4% |
| Cc1cc2c(c(=O)o1)C(c1ccc(OC(=O)N3CCOCC3)cc1)C(C#N)=C(N)O2 (stereo not given) | 104% |
| Cc1ccc(NC(=O)c2ccc(CN3CC[C@H](N(C)C)C3)c(C(F)(F)F)c2)cc1Nc1nccc(-c2cncnc2)n1 | -51.3% (active) |
| C=C(C)[C@@H]1CC[C@]2(C=O)CC[C@]3(C)[C@H](CC[C@@H]4[C@@]5(C)CCCNC(C)(C)[C@@H]5CC[C@]43C)[C@@H]12 | 7.59% (active) |
| CCn1ccnc1C(=O)/C=C/c1ccc(CC(=O)Nc2ccc(F)cc2)cc1 | 27.9% |
| O=C(CN1CCOCC1)Nc1ccc(-c2nc3ccccc3s2)cc1 | 101% |
| CCOc1ccc(S(=O)(=O)c2ccc(C)cc2)c2c1no[n+]2[O-] | 85.7% |
| O=C(Cn1ccc2ccccc21)Nc1ccc(-c2nc3ccccc3s2)cc1 | 99.9% |
| O=C(Cc1ccccc1)Cc1ccccc1 | 99.2% |
| COC(=O)c1ccc2c(c1)nc(-c1cc3ccccc3[nH]c1=O)n2-c1cc(C(C)(C)C)[nH]n1 | -16.9% (active) |
| CC(=O)NC(Cc1ccccc1)C(=O)Oc1ccc2ccccc2c1 (stereo not given) | 110% and 83.4% |
| COc1ccc(NC(=O)C(=O)c2c[nH]c3ccc(F)cc23)cc1 | 79% |
| COc1ccc(CCN2C(=O)CCC3=C2CCCC3=O)cc1OC | 107% |
| C=CCn1c(SCC(=O)Nc2ccc(C(=O)/C=C/c3ccc(Cl)cc3)cc2)nnc1-c1cc(-c2ccc(S(N)(=O)=O)cc2)nc2ccccc12 | 75.7% |
| COc1ccc(OC)c(NCC(=O)n2nc(/C=C\c3ccc(O)c(OC)c3)cc2/C=C\c2ccc(O)c(OC)c2)c1 | -8.64% (active) |
| O=C(/C=C/CN1CCCCC1)Nc1cc2c(Nc3ccc(F)c(Cl)c3F)ncnc2cc1OCCOC(F)F | 17.9% |
| c1ccc(NCc2ccc3c(c2)OCO3)cc1 | 94.6% and 96.1% |
| COc1cc(-c2nc(-c3nnc(-c4ccc(F)c(Cl)c4)o3)c3ccccn23)cc(OC)c1OC | 56.4% |
| CCCCCCCCn1ccc2cc(NC(=O)CN3CCN(c4nc(C)cc(Cl)n4)CC3)ccc21 | 91.1% |
| COc1cc(/C=C2\C(=O)N(Cc3ccc(Cl)cc3)c3ccccc32)cc(OC)c1OC | -13.5% (active) |
